This is a sample that favours compounds with a hit; in the whole collection about 10% have one here.
NS1 function inh: blocks influenza NS1 protein function. Potency, µM (top dose mostly 46.1 µM), for inactives: at the highest dose activity, positive = more growth. 0.4% of 270,000 active. AID 2326; note: actives are rising curves; nearly all actives have a fitted effect of over 50% in size
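Compounds were scored for reversing the slow growth caused by influenza A NS1 in S. cerevisiae, measured by optical density at 600 nm. Assay medium contained 2% galactose at pH 6.0; NS1-free yeast of the same strain were the positive control.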
Pf growth 96h: P. falciparum growth inhibition at 96 hour, primary screen for plastid delayed-death inhibitors; P. falciparum luciferase reporter growth, 96 h; Potency, µM (highest dose often 28.7 µM), for the others: at the highest dose activity change, negative = inhibition, hits mostly inhibitors; 6.9% of 320,000 active; AID 504834; active = well fitted inhibition curve with a large enough effect; inconclusive = small, poorly fitted or top-dose-only effect, or another doubt; inactive = no such curve, though single readings can be large or run the other way; note: % is set by controls: 0 for no effect and ±100 for the full control effect
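Cell-based qHTS: luciferase-tagged P. falciparum in erythrocytes (2% hematocrit, 0.05% parasitemia final) incubated with compounds for 96 hours, 37 C, 5% CO2; luciferase detection reagent then added and luminescence measured.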
SARS PLpro yeast: blocks SARS-CoV papain-like protease in a yeast assay; AID 485353; S. cerevisiae expressing SARS-CoV PLpro, growth rescue; Potency, µM (titrated, usually from 32.9 µM), for inactives: at the top dose activity, positive = growth rescue, most hits filed as activators; 0.19% of 330,000 active; note: 0% is about no effect; nearly all actives have a fitted effect of over 55% in size
Pf growth 48h: P. falciparum growth inhibition at 48 hours (one generation); P. falciparum luciferase growth in erythrocytes, 48 h; Potency, µM (highest dose often 28.7 µM), for the others: at the highest dose activity change, negative = inhibition, most hits filed as inhibitors; 5.9% of 310,000 active; active = well fitted inhibition curve with a large enough effect; inconclusive = small, poorly fitted or top-dose-only effect, or another doubt; inactive = no such curve, though single readings can be large or run the other way; note: % is set by controls: 0 for no effect and ±100 for the full control effect
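In quantitative HTS format, infected erythrocytes bearing luciferase-reporter parasites were treated for a single generation at 37 C. Luminescence after adding detection reagent served as the growth measure.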
* hit, by the source's call; ! = a repeat was not active. Unless noted, calls come from the whole dose curve. Potency is the fitted concentration of half-maximal effect.

How did CC(C)OCCCNC(=O)c1ccc2c(c1)S(=O)(=O)c1ccccc1C2=O do in these assays?
NS1 function inh: -7%; Pf growth 96h: 9.3µM*; SARS PLpro yeast: -3%; Pf growth 48h: -22%

Results for CCCCNc1c(-c2cccc(-c3ccc(OC)cc3)c2)nc2cc(C)ccn12 ?
SARS PLpro yeast: -3%

What do the screens show for `CSc1nnnn1-c1c(C)cccc1C`?
NS1 function inh: 1%; Pf growth 96h: 16%; SARS PLpro yeast: 1%; Pf growth 48h: -4%

What do the screens show for `COc1ccc(C(=O)c2ccccc2O)c(O)c1`?
Pf growth 96h: inconclusive; Pf growth 48h: 4.1µM*

Results for COc1ccc2c(c1)C(=O)C(=O)N2CCS(=O)(=O)c1ccccc1 ?
NS1 function inh: 1%; Pf growth 96h: inconclusive; SARS PLpro yeast: -4%; Pf growth 48h: -10%

How did N#Cc1ccccc1OCC(=O)NNC(=O)CCNC(=O)c1ccccc1 do in these assays?
SARS PLpro yeast: 0%

How did Cc1cccc(OC(C)C(=O)Nc2cc(S(=O)(=O)N3CCCCC3)ccc2C)c1 (stereo unspecified) do in these assays?
Pf growth 96h: inconclusive; SARS PLpro yeast: -5%; Pf growth 48h: 9.3µM*

What do the screens show for `N#Cc1ccccc1NC(=O)c1ccccc1OCC(=O)Nc1ccc2c(c1)oc1ccccc12`?
NS1 function inh: 16%

What do the screens show for `CCOC(=O)N1CCC(N2C(=O)c3ccccc3C2Nc2cc(Cl)c(OC)cc2OC)CC1` (stereo unspecified)?
NS1 function inh: -25%; Pf growth 96h: inconclusive; SARS PLpro yeast: 1%; Pf growth 48h: 13µM*

Results for Cn1c(=O)c2c(nc(N3CCN(Cc4ccccc4)CC3)n2CCCc2ccccc2)n(C)c1=O ?
NS1 function inh: -40%; Pf growth 96h: 6.6µM*; SARS PLpro yeast: 6%; Pf growth 48h: 3.7µM*

How did O=C(Nc1ccc(F)cc1)Nc1ccc(N2CCCC2)c(S(=O)(=O)Nc2ccccc2Cl)c1 do in these assays?
NS1 function inh: 23%; Pf growth 96h: 4.7µM*; SARS PLpro yeast: 4%; Pf growth 48h: 9.3µM*

Results for O=C(Nc1ccccc1C(=O)O)c1ccc(NC(=O)C2CCCCC2)cc1 ?
NS1 function inh: 2%; Pf growth 96h: inconclusive; SARS PLpro yeast: -1%; Pf growth 48h: -8%

Results for CCCC(=O)NCc1ccncc1 ?
NS1 function inh: 4%; Pf growth 96h: 19%; SARS PLpro yeast: 1%; Pf growth 48h: 2%

Results for COc1ccc(N2C(=O)C3CCCN3C2c2ccccc2OC)cc1 (stereo unspecified) ?
NS1 function inh: -4%; Pf growth 96h: inconclusive; SARS PLpro yeast: 4%

Results for COc1ccc(NC(=O)c2c(-c3c(Cl)cccc3Cl)noc2C)cn1 ?
NS1 function inh: -1%; Pf growth 96h: -7%; SARS PLpro yeast: -3%; Pf growth 48h: inconclusive

What do the screens show for `C=CCc1cccc(CNc2nc3ccccc3n2CC)c1O`?
NS1 function inh: -92%; SARS PLpro yeast: 0%; Pf growth 48h: 15µM*

What do the screens show for `O=C(CCc1ccccc1)OCCN1CCOCC1`?
NS1 function inh: 6%; Pf growth 96h: 10µM*; SARS PLpro yeast: 7%; Pf growth 48h: 67%

Results for Cc1c(Cl)cccc1Nc1ccccc1C(=O)O ?
NS1 function inh: -5%; Pf growth 96h: 13µM*!; SARS PLpro yeast: -21%; Pf growth 48h: inconclusive

Results for Cc1nnc(SCC(=O)Nc2nccs2)o1 ?
NS1 function inh: -2%; Pf growth 96h: 13µM*; SARS PLpro yeast: 6%; Pf growth 48h: inconclusive

What do the screens show for `COc1cccc(N2C(=O)CN(Cc3cc(OC)c(OC)c(OC)c3)C2=S)c1`?
NS1 function inh: 6%; Pf growth 96h: -9%; SARS PLpro yeast: -2%; Pf growth 48h: 0.33µM*

Results for Cc1ccc(N2C(=O)c3ccccc3C2C(=O)c2cc(C)ccc2O)cc1 (stereo unspecified) ?
NS1 function inh: -11%; Pf growth 96h: 2.6µM*; SARS PLpro yeast: -14%; Pf growth 48h: 2.6µM*

Results for COc1ccc(C(=O)N2CCNC(=O)C2)cc1S(=O)(=O)Nc1ccc(Br)cc1 ?
Pf growth 96h: -7%; SARS PLpro yeast: -1%; Pf growth 48h: -7%

What do the screens show for `C/C(=N\NC(=O)c1nnn(-c2nonc2N)c1-c1ccc2c(c1)OCO2)c1cccs1`?
NS1 function inh: 3%; Pf growth 96h: 12µM*; SARS PLpro yeast: 1%; Pf growth 48h: inconclusive

Results for COC(=O)c1cc(CSC(=N)N)ccc1OCCC(C)C ?
NS1 function inh: 2%; Pf growth 96h: 6.6µM*; SARS PLpro yeast: 0%; Pf growth 48h: 4.7µM*

What do the screens show for `COc1ccc(C(C(=O)NC2CCCCC2)N(C(=O)c2sc(C)nc2C)c2ccc(OC)cc2)cc1` (stereo unspecified)?
NS1 function inh: -3%; Pf growth 96h: 0%; SARS PLpro yeast: -2%; Pf growth 48h: 62%

What do the screens show for `Cc1c(C#N)c(NC(=O)CCl)n(Cc2ccccc2)c1C`?
NS1 function inh: 5%; Pf growth 96h: 19µM*; SARS PLpro yeast: 0%; Pf growth 48h: inconclusive

How did CC(=O)Nc1nc2c(ccc3ccccc32)s1 do in these assays?
NS1 function inh: -7%; Pf growth 96h: 10µM*; SARS PLpro yeast: 14%; Pf growth 48h: 47%

What do the screens show for `Cc1ccc(C(=O)NN(CCC(=O)NC(C)(C)C)C2=NS(=O)(=O)c3ccccc32)cc1`?
NS1 function inh: -12%; Pf growth 96h: 5.9µM*; SARS PLpro yeast: 11%; Pf growth 48h: -9%

What do the screens show for `Cc1nc(C)c(Oc2cccc(C(F)(F)F)c2)c(=O)[nH]1`?
NS1 function inh: 0%; Pf growth 96h: -1%; SARS PLpro yeast: 1%; Pf growth 48h: 8%

What do the screens show for `CC(Oc1cccc(Cl)c1)C(=O)Nc1cc(S(=O)(=O)N2CCCCC2)ccc1N1CCOCC1` (stereo unspecified)?
Pf growth 96h: 10µM*; Pf growth 48h: 10µM*

What do the screens show for `O=C(O)c1cc2ccccc2c(N=Nc2cccnc2)c1O`?
NS1 function inh: -2%; Pf growth 96h: 2.9µM*; SARS PLpro yeast: -1%; Pf growth 48h: -12%

What do the screens show for `Cc1noc(C)c1NC(=O)Nc1cccc2c1O[C@H](CN(C)C(=O)NC1CCCCC1)[C@@H](C)CN([C@H](C)CO)C2=O`?
SARS PLpro yeast: -6%

What do the screens show for `CCC(C)N(C(=O)Cn1nnc2ccccc21)C(C(=O)Nc1ccc(F)cc1)c1cccc(OC)c1` (stereo unspecified)?
NS1 function inh: inconclusive; Pf growth 96h: 10µM*; SARS PLpro yeast: -2%; Pf growth 48h: inconclusive

What do the screens show for `CC(NC1CCCCC1)C(O)C12CC3CC(CC(C3)C1)C2` (stereo unspecified)?
NS1 function inh: 3%; SARS PLpro yeast: -8%; Pf growth 48h: 7.4µM*
